PD-1 reverse act – activators reversing PD-1 mediated T-cell inhibition, primary screen, luminescence, primary human CD4 T cells, PD-L1 beads | CellTiter-Glo 96 h | activation, % (no concentration beside the values) | 29,000 tested, under 10 active | AID 2316, 2010; call rule not given here;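 further: 0% = median vehicle wells and 100% = positive control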
NOMO-1 viab – NOMO-1 AML cell viability reduction, primary screen, STK33 inhibitor project, CellTiter-Glo luminescence. NOMO-1 AML viability, 72 h. inhibition, % (test concentration not listed). hit rate 7.5% among 37,000; in the data active means inhibition above about 80%; inconclusive means no clear call, values can overlap the other calls
MITF inhib – inhibitors of MITF, primary screen, MITF inhibitor project, cell-based, luminescence | TRPM1 promoter luciferase, 24 h | inhibition, % (no concentration beside the values) | hit rate 0.28% among 37,000; in the data active means inhibition above about 85%; inconclusive means no clear call, values can overlap the other calls; inactive means below about 68%;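 further: human melanocyte line stably carrying TRPM1 promoter luciferase reporter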
Hedgehog inh – Hedgehog pathway signaling inhibitors, primary screen, luminescence, Shh-LIGHT2 cells, Gli-luciferase; Shh-LIGHT2 Gli-luciferase reporter, 30 h; inhibition, % (concentration not given with the values); hit rate 2.1% among 22,000;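 active means mean inhibition across valid replicates above about 65%, limit read from the data; inconclusive means mean under the limit, yet half or more replicates past it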;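 further: pathway switched on by Shh-conditioned medium diluted 1 in 25 in low serum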
An asterisk follows results filed as active; u = inconclusive; x = not tested or not shown; ! = not confirmed by another sample. This is a sample that favours compounds with a hit; in the whole collection about 8.1% have one here.

SMILES	PD-1 reverse act	NOMO-1 viab	MITF inhib	Hedgehog inh
Cc1ccc2ccc(C(Nc3ccccn3)c3c(F)cccc3Cl)c(O)c2n1 (centres undefined)	-12	110*	58	x
Cc1ccccc1-c1nnc(SCC(=O)Nc2ccc3c(c2)OCCO3)n1C	1	30	-2	x
CCc1cc2c(SCC(=O)Nc3cccc(C)c3)ncnc2s1	0	37	-6	x
O=C(Nc1cc(S(=O)(=O)c2ccccc2)cs1)c1ccc(Cl)cc1	0	92*	45	4
Cc1ccc(-c2nc3cc(Cl)cc(Cl)c3o2)cc1NC(=O)COc1ccccc1	0	23	47	x
O=C1C[C@H](c2ccccc2)Oc2c(Cc3ccccc3O)c(O)cc(O)c21	-1	18	92*	-25
N#C/C(=C\c1ccc(O)c(O)c1)C(=O)NCCCc1ccccc1	-2	92*	3	86*
Cc1cc2c(C(C)C)c(O)c(O)c(C=O)c2c(O)c1-c1c(C)cc2c(C(C)C)c(O)c(O)c(C=O)c2c1O	x	111*	31	68*!
CCCc1ccc(O)c(N)c1	-7	124*	15	26
O=C(CSc1nnc(-c2ccncc2)o1)NC(=O)Nc1ccccc1	1	10	0	-16
Cc1ccc(N(C(C)C(=O)Nc2cc([N+](=O)[O-])ccc2C)S(C)(=O)=O)cc1 (centres undefined)	x	11	0	x
Cc1c(C)c(C)c(C(=O)/C=N/N)c(C)c1C	2	2	11	-8
COc1ccc(NC(=O)Nc2ccc3c(c2)C(=O)N([C@@H](C)CO)C[C@@H](C)[C@H](CN(C)Cc2ccc(Oc4ccccc4)cc2)O3)cc1	x	-4	2	-14
C[C@H](CO)N1C[C@H](C)[C@H](CN(C)Cc2ccc(C(F)(F)F)cc2)Oc2ccc(NC(=O)Nc3cccc4ccccc34)cc2CC1=O	x	125*	23	x
COC(=O)c1cccc(C(=O)Nc2cnc3ccccc3c2)n1	-1	123*	-9	-3
CCOC(=O)c1c(NC(=O)CSc2nc3ccccc3c(=O)[nH]2)sc2c1CCCC2	-5	107*	10	x
C[C@H]1CN([C@@H](C)CO)C(=O)c2cccc(NC(=O)Nc3ccc(C(F)(F)F)cc3)c2O[C@@H]1CN(C)Cc1ccc(-c2ccccc2)cc1	-5	85*	14	-23
COC(=O)C1=COC(O[C@@H]2O[C@H](CO)[C@@H](O)[C@H](O)[C@H]2O)[C@@H]2[C@@](C)(O)[C@@H](OC(=O)/C=C/c3ccc(OC)cc3)C[C@]12O (some centres undefined)	-1	3	-5	-18
C[C@@H]1CN([C@@H](C)CO)C(=O)Cc2cc(NC(=O)Nc3ccc(C(F)(F)F)cc3)ccc2O[C@@H]1CN(C)CC1CCCCC1	2	104*	8	-2
CCC(=O)Nc1cccc(NC(=O)COc2cc(Cl)c(Cl)cc2Cl)c1	x	31	40	x
O=C1NC(=O)c2cc(-c3ccccc3)ccc21	0	-13	-15	-22
Cc1cccc(C)c1Nc1scc(C)[n+]1C	2	-2	1	-17
COc1ccccc1NC(=O)c1ccc(OCC(=O)Nc2cc(Cl)cc(Cl)c2)cc1	-1	86*	22	x
CCOC(=O)C1=NNCC1C(=O)OCC (centres undefined)	1	96*	13	x
CCN(CC)c1cc(-c2cccs2)nc(SCC(=O)c2cccs2)c1C#N	-2	122*	-1	50
SMILES	PD-1 reverse act	NOMO-1 viab	MITF inhib	Hedgehog inh
c1coc(CNc2ncnc3c2sc2nc(N4CCOCC4)c4c(c23)CCC4)c1	x	19	-8	x
Cc1ccc(S(=O)(=O)Nc2ccc3c(c2)C(=O)N([C@@H](C)CO)C[C@H](C)[C@@H](CN(C)Cc2ccc(C(=O)Nc4ccccc4N)cc2)O3)cc1	-2	65	29	x
COc1ccc2c(c1OC)C(=O)O[C@@H]2[C@H]1c2c(cc3c(c2OC)OCO3)CCN1C	1	31	-20	43
COc1cc(O)c2c(=O)c(OC)c(-c3ccc(OC)c(OC)c3)oc2c1	0	31	-15	-5
CCc1ccc(NC(=O)CSc2ncnc3sc4c(c23)CCC(C)C4)cc1 (centres undefined)	3	46	-5	x
C[C@@H]1CN([C@H](C)CO)C(=O)Cc2cc(NC(=O)CCC(F)(F)F)ccc2O[C@@H]1CN(C)Cc1ccc(Oc2ccccc2)cc1	-6	84*	37	u
C[C@H](CO)N1C[C@H](C)[C@H](CN(C)Cc2ccc(C(=O)Nc3ccccc3N)cc2)Oc2ccc(NC(=O)Nc3ccc(C(F)(F)F)cc3)cc2C1=O	2	46	-2	x
C[C@@H]1CN([C@H](C)CO)C(=O)c2cc(NC(=O)Cc3cn(C)c4ccccc34)ccc2O[C@@H]1CN(C)Cc1ccc(Oc2ccccc2)cc1	-4	108*	16	u
O=C(CSc1ncnc2sc(-c3ccccc3)cc12)NC1CCCCC1	-5	104*	20	x
COC(=O)c1sc(=S)sc1C(=O)OC	-8	96*	-10	9
O=S(=O)(Cc1ccc(Cl)cc1)CC(O)COc1ccc(F)cc1 (centres undefined)	1	26	12	-35
Cc1ccc(S(=O)(=O)Nc2cccc3c2O[C@@H](CN(C)Cc2ccc(Cl)c(Cl)c2)[C@@H](C)CN([C@H](C)CO)C3=O)cc1	-5	119*	60	113*
C[C@@H]1CN([C@@H](C)CO)C(=O)Cc2cc(NS(=O)(=O)c3ccc(Cl)cc3)ccc2O[C@@H]1CN(C)Cc1ccc(Cl)c(Cl)c1	-2	124*	13	14
C[C@H](CO)N1C[C@H](C)[C@H](CN(C)Cc2ccc(C(=O)Nc3ccccc3N)cc2)Oc2c(NS(=O)(=O)c3ccc(Cl)cc3)cccc2C1=O	-1	121*	43	x
O=C(Nc1ccc(OCc2nc3ccccc3s2)cc1)c1cccc(I)c1	x	105*	-7	x
COc1ccc(-c2cc(=O)c3c(O)cc(O)cc3o2)cc1	x	-4	-24	-11
COc1cc2c(cc1OC)[C@@H]1C(=O)c3ccc4c(c3O[C@@H]1CO2)C=CC(C)(C)O4	x	47	100*	32
CCOc1ccc(C2(CC(=O)Nc3ccccc3)C(=O)c3ccccc3C2=O)cc1OC	-1	1	6	-28
COc1ccc(S(=O)(=O)NCc2ccco2)c(Cl)c1Cl	0	31	-15	x
CCOC(=O)c1c(NC(=O)CSc2nc3c(cc2C#N)CCCC3)sc2c1CCCC2	1	-23	-69	x
C[C@@H]1CN([C@H](C)CO)C(=O)c2cccc(NC(=O)Nc3ccc(C(F)(F)F)cc3)c2O[C@@H]1CN(C)Cc1ccc(Cl)c(Cl)c1	-4	76	10	31
C[C@H](CO)N1C[C@H](C)[C@@H](CN(C)CC2CCCCC2)Oc2c(NC(=O)c3ccc(-c4nccs4)cc3)cccc2C1=O	-3	104*	51	8

Assay outcomes from PubChem BioAssay.
